PubChem BioAssay (EPA / NIEHS)
Inconclusive results are not listed. Activity calls are given as the source filed them. The calls were made as follows: active = hit-call score of the fitted dose curve at least 0.9, where 1 is the maximum; inconclusive = response in the unintended direction; inactive = score below 0.9.

biological target: human Matrix Metalloproteinase-1 (MMP1), MMP1 (gene 4312) (UniProt P03956); test: NVS_ENZ_hMMP1: NovaScreen (NVS) Enzymatic Assay for human Matrix Metalloproteinase-1 (MMP1) (AID 2283181)
Sequence (P03956 whole entry, looked up): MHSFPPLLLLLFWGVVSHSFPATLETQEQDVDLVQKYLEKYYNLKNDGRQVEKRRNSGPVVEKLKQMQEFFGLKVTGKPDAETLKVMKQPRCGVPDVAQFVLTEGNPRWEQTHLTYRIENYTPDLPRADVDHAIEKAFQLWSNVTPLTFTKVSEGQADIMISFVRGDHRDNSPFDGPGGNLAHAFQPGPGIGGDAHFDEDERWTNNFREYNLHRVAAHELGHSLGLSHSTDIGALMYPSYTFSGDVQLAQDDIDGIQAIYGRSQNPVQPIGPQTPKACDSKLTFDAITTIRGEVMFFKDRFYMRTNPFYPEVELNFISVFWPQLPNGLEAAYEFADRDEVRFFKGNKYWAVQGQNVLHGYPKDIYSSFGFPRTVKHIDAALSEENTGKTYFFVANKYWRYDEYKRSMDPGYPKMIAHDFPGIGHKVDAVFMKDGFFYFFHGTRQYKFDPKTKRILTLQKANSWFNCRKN
Method: NVS_ENZ_hMMP1 is a biochemical, single-readout assay that uses extracted gene-proteins in a cell-free assay. Measurements were taken 1 hour after chemical dosing in a 96-well plate.NVS_ENZ_hMMP1 is one of one assay component(s) measured or calculated from the NVS_ENZ_hMMP1 assay. It is designed to make measurements of enzyme activity, a form of enzyme reporter, as detected with fluorescence intensity signals by Fluorescence technology.Data from the assay component NVS_ENZ_hMMP1 was analyzed into 1 assay endpoint. This assay endpoint, NVS_ENZ_hMMP1, was analyzed in the positive analysis fitting direction relative to DMSO as the negative control and baseline of activity. Using a type of enzyme reporter, loss-of-signal activity can be used to understand changes in the enzymatic activity as they relate to the gene MMP1. Furthermore, this assay endpoint can be referred to as a primary readout, because this assay has produced multiple assay endpoints where this one serves a enzymatic activity function. To generalize the intended target to other relatable targets, this assay endpoint is annotated to the protease intended target family, where the subfamily is matrix metalloproteinase.
Binding assays used specific radioligands (tritiated, iodinated) with non-radioactive competitive displacement ligands in agonist or antagonist protocols (as indicated) and various reference compounds and inhibitors to titrate specific binding to receptors and transporters. Most enzyme assays (CYPs, kinases, phosphatases, proteases, HDACs) used recombinant protein and specific substrates (fluorescence mostly, some colorimetric and radioactive) and inhibitors, followed by a biochemical separation of substrate and product. All assays for the biochemical HTS were initially run in duplicate at a single concentration (10 uM for CYP450 assays and 25 uM for all others). Assay-chemical combinations meeting a pre-defined threshold (e.g., 30% inhibition and other criteria defined below) were then run in singleton concentration-response format with maximum concentration of 20 uM for CYPs and 50 uM for all others. Each assay was run with positive and negative controls, and concurrent controls on every plate. The follow-up (secondary) screen tested active chemical-pairs in concentration series, as well as a few additional assays not tested in the primary screen, some selected negative inactives, and several cases re-run in the concentration series for confirmatory purposes.

Row | SMILES | AC50 | outcome
1 | CN1CCN(Cc2cc(-c3ccc4[nH]c(=O)oc4c3)co2)[C@@H](c2ccc(F)cc2)C1 | 10.5 µM (active) | –
2 | O=C(O)c1cccc(C(=O)O)c1 | 13 µM (active) | –
3 | Cc1c(C)c2c(c(C)c1O)CCC(C)(COc1ccc(CC3SC(=O)NC3=O)cc1)O2 (stereo not given) | 6.75 µM (active) | –
4 | Cc1ccc([N+](=O)[O-])cc1N | – | inactive
5 | O=C(NO)C1(NS(=O)(=O)c2ccc(Oc3ccc(F)cc3)cc2)CCOCC1 | 17.9 µM (active) | –
6 | CC(=O)O[C@]1(C(C)=O)CC[C@H]2[C@@H]3C=C(Cl)C4=CC(=O)[C@@H]5C[C@@H]5[C@]4(C)[C@H]3CC[C@@]21C | – | inactive
7 | O=C(N[C@@H](Cc1ccccc1)[C@@H](O)C(=O)N1C[C@@H](O)[C@@H](O)C1)c1cc2cc(Cl)ccc2[nH]1 | – | inactive
8 | Cc1ccc(S(=O)(=O)NC(=O)NN2CCCCCC2)cc1 | 6.9 µM (active) | –
9 | CC(C)(c1cc(Br)c(O)c(Br)c1)c1cc(Br)c(O)c(Br)c1 | – | inactive
10 | c1ccc2n[nH]nc2c1 | – | inactive
11 | CC(=O)OC1CC(C)OC(C)O1 (stereo not given) | – | inactive
12 | Cc1cc(=O)[nH]c(=S)[nH]1 | – | inactive
13 | CO[C@@H]1COCC[C@@H]1N[C@@H]1CC[C@@](C(=O)N2CCc3ncc(C(F)(F)F)cc3C2)(C(C)C)C1 | – | inactive
14 | NCCO | – | inactive
15 | CCN(Cc1cccnc1)C(=O)c1cccc(Cl)c1[C@]1(C)C(=O)N(Cc2ccc(OC)cc2OC)c2ccc(Cl)cc21 | 9.73 µM (active) | –
16 | NC(=O)c1nc(-c2cccc(-c3cc(F)ccc3OCC(F)(F)C(F)(F)F)c2)n[nH]1 | 1.27 µM (active) | –
17 | Clc1cc(Cl)c(Cl)cc1Cl | – | inactive
18 | CCCCN1C(=O)[C@@H]([C@H](O)C2CCCCC2)NC(=O)C12CCN(Cc1ccc(Oc3ccc(C(=O)O)cc3)cc1)CC2 | – | inactive
19 | CNS(=O)(=O)c1cc(C(=O)N2CCC(CCN3C4CCC3CC(n3c(C)nc5ccccc53)C4)(c3cccc(F)c3)CC2)c(Cl)cc1F (stereo not given) | 16.7 µM (active) | –
20 | CN(C)C(=O)C1(N2CCCCC2)CCN(CC[C@@]2(c3ccc(Cl)c(Cl)c3)CN(C(=O)c3ccccc3)CCO2)CC1 | 17.1 µM (active) | –

Row | SMILES | AC50 | outcome
21 | CCCCCCCCCC | – | inactive
22 | CC(=O)NC1(c2cccc(F)c2)CCN(CC[C@@]2(c3ccc(Cl)c(Cl)c3)CN(c3ccccc3)C(=O)CO2)CC1 | – | inactive
23 | CCCCCCCCCCCCCCOS(=O)(=O)O | – | inactive
24 | CCCCCCCCOC(=O)c1cc(O)c(O)c(O)c1 | 13.9 µM (active) | –
25 | CCN(CC)CCOc1ccc(C(=C(Cl)c2ccccc2)c2ccccc2)cc1 | – | inactive
26 | CCC(C)c1ccccc1O (stereo not given) | 11.9 µM (active) | –
27 | COc1ccc2cc(S(=O)(=O)N[C@H](CC(=O)N[C@H](Cc3ccc(CN4[C@H](C)CCC[C@@H]4C)cc3)C(=O)N(C)C(C)C)c3ccc4c(c3)OCO4)ccc2c1 | – | inactive
28 | CCCCc1nc2cccnc2n1Cc1ccc(-c2ccccc2-c2nnn[nH]2)cc1 | 2.25 µM (active) | –
29 | CCN(Cc1cccc(S(=O)(=O)O)c1)c1ccc(C(=C2C=CC(=[N+](CC)Cc3cccc(S(=O)(=O)O)c3)C=C2)c2ccccc2S(=O)(=O)[O-])cc1 | – | inactive
30 | COC(=O)c1ccccc1O | – | inactive
31 | O=C(O)c1cccnc1 | – | inactive
32 | CCCCC(CC)COC(=O)CC(C(=O)OCC(CC)CCCC)S(=O)(=O)O (stereo not given) | – | inactive
33 | CC(=O)Oc1ccccc1C(=O)O | – | inactive
34 | CC(C)c1cccc(C(C)C)c1NC(=O)NS(=O)(=O)c1cc(C(C)(C)O)co1 | 37.1 µM (active) | –
35 | CCCCCCCCCCCCCCCCOS(=O)(=O)O | 4.54 µM (active) | –
36 | CCCCOC(=O)CC(CC(=O)OCCCC)(OC(C)=O)C(=O)OCCCC | – | inactive
37 | CC(C)(C)c1csc(-c2cc3cc(OCc4ccccc4CC(=O)O)ccc3o2)n1 | 22.5 µM (active) | –
38 | FC(F)(F)C(F)(F)C(F)(F)C(F)(F)C(F)(F)C(F)(F)CCI | – | inactive
39 | O=C(O)CCN(C1(C(=O)NO)CCCC1)S(=O)(=O)c1ccc(Oc2ccc(F)cc2)cc1 | 3.49 µM (active) | –
40 | O=[N+]([O-])c1ccc(O)cc1 | 16.9 µM (active) | –
